Lassa entry inh: blocks Lassa virus binding to or entry into cells; 300,000 compounds, 1.2% hits; Lassa virus pseudotype entry inhibition, cell reporter; Potency, µM (series often up to 37.9 µM), without a hit: top-dose activity change, negative = inhibition, usual class: inhibitors; calls by dose curve; tested in HEK293 cells; also: potency is read from the fitted curve at half-maximal effect; nearly all actives have a fitted effect of over 50% in size
HCMV antiviral: human cytomegalovirus inhibition; 410,000 compounds, 4.5% hits; AID 1259415; HFF cells, HCMV-luciferase reporter, 72 h; stronger effect = lower value; activity change, negative = inhibition, % at 57.5 µM; in the data active = activity change below about -60%; inconclusive = no clear call, values can overlap the other calls; inactive = above about -39%
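After 16 h attachment at 37C, HFF cells received test compound and HCMV-luciferase (1 PFU/cell); reporter luminescence read 72 h later, data normalized against buffer-only and known inhibitor Salinomycin.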
FMDV inh: antivirals against foot and mouth disease virus; 410,000 compounds, 1.2% hits; Potency, µM (highest dose often 57.9 µM), inactives show top-dose activity change, negative = inhibition, most hits filed as inhibitors; FMDV antiviral cell-based qHTS; calls by dose curve; tested in HEK293T cells; also: read-out not given here; potency is read from the fitted curve at half-maximal effect; nearly all actives have a fitted effect of over 45% in size
HCV inh: inhibitors of hepatitis C virus infection. Huh7.5.1 HCVcc-Cre infection, luciferase reporter, 44 h. Potency, µM (series often up to 41.8 µM), for the others: at the highest dose activity change, negative = inhibition, usual class: inhibitors. 340,000 compounds, 3.4% hits; active = well fitted inhibition curve with a large enough effect; inconclusive = small, poorly fitted or top-dose-only effect, or another doubt; inactive = no such curve, though single readings can be large or run the other way; also: potency is read from the fitted curve at half-maximal effect
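Antiviral activity was scored by luciferase reporter output from cells infected with HCVcc-Cre (~0.5 moi) in presence of compound, 44 h infection period, cells seeded 1,000/well 4 h prior.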
Marburg entry inh: Marburg virus entry inhibition; Marburg virus pseudotyped entry inhibition, cell reporter; AID 540276; Potency, µM (top dose mostly 37.8 µM), inactives show at the highest dose activity change, negative = inhibition, usual class: inhibitors; 300,000 compounds, 1.8% hits; calls by dose curve; tested in HEK293 cells; also: potency is read from the fitted curve at half-maximal effect
An asterisk follows results filed as active; ? = inconclusive; . = no result given; [ ] = another dose, or the depositor's remark. A selection: hits, their analogues and other compounds. The true share with any hit is near 7.9%. % is scaled to controls: 0 for no effect and ±100 for the full control effect.

SMILES	Lassa entry inh	HCMV antiviral	FMDV inh	HCV inh	Marburg entry inh
Cc1ccc(C(=O)O/N=C(\N)c2ccccn2)cc1	?	-69*	3.2µM*	13%	?
Cc1cc(C)nc(Sc2ncnc3sc4c(c23)CCC4)n1	9%	-71*	-19%	-22%	3%
CCC(C)NC(=O)CCc1nnc2ccc(N3CCC(C)CC3)nn12 (stereo not drawn)	6%[46.1 µM]	-61*	-32%	-8%	28%[46.1 µM]
Cc1ccccc1C(=O)Nc1ccc(NC(=O)c2cccs2)cc1	-27%[46.1 µM]	-10	-4%	.	.
COc1ccc(-c2cn[nH]c2-c2ccc(O)cc2O)cc1	.	-88*	?	-10%	.
CCc1ccc2c(CN3CCN(Cc4ccccc4)CC3)cc(=O)oc2c1	1%	-4	0%	?	-3%[46.1 µM]
O=C(CSC1=NCCS1)Nc1nc2ccccc2s1	8%	-68*	1%	?	-14%
FC(F)Sc1ccc(-n2c(-c3ccc(Cl)cc3)c[n+]3c2CCC3)cc1	.	-25	-25%	5%	.
O=C(c1cccnc1)C1CCCN(Cc2ccc3c(c2)CN(C(=O)c2cccc(Cl)c2)CCO3)C1 (stereo not drawn)	.	.	-27%	.	.
CCOC(=O)c1c(C)[nH]c(C)c1S(=O)(=O)N1CCN(c2cc(Cl)ccc2C)CC1	-26%[46.1 µM]	-90*	13%	.	.
CCc1nc(N2CCN(C(=O)c3ccco3)CC2)c(C#N)c2c1COC(C)(C)C2	?	-1	-21%	22µM*	-6%[46.1 µM]
CCN1C(=O)NC(c2cccc(C(F)(F)F)c2)C(C(=O)OC)=C1C (stereo not drawn)	.	.	.	.	23%[14.2 µM]
Cc1cccc(OCC(=O)Nc2nonc2-c2ccc(Br)cc2)c1C	-2%[46.1 µM]	-17	-25%	.	12%[46.1 µM]
Nc1c(C(=O)c2ccccc2)sc(Nc2ccccc2)c1S(=O)(=O)c1ccccc1	?	-30	23%	14µM*	?
CCN(C(=O)CSc1ncccc1C(=O)Oc1cccc([N+](=O)[O-])c1)c1cccc(C)c1	9%	32	25µM*	-2%	4%
CCN(CC)CCCNC(=S)N1CCN(c2nc(-c3ccccc3)cs2)CC1	-15%[46.1 µM]	-31	-25%	7.9µM*	?
CCc1ccc(N/C(N)=N/c2nc(CSc3ccccn3)cc(=O)[nH]2)cc1	?	-85*	?	?	?
CC1=C(C(=O)c2ccccc2)C(c2ccc(OC(F)F)cc2)NC(=S)N1 (stereo not drawn)	?	24	?	?	4µM*
CN1CCC(N(C)S(=O)(=O)c2ccc(C(C)(C)C)cc2)CC1	.	-91*	-16%	?	.
CCOC(=O)c1c(C)[nH]c(C)c1S(=O)(=O)N1CCN(c2ccc(F)cc2)CC1	.	29	-1%	5%	.
COc1ccc(S(=O)(=O)N2CCC[C@H]2C(=O)N2CCC[C@H]2C(=O)N[C@@H](C)c2ccccc2)cc1C	.	-101*	-8%	.	.
COc1ccc(OC[C@@H](O)CNC(=O)c2cccc3c2C(=O)c2ccc(-c4ccc(F)cc4OCc4ccccc4)cc2S3(=O)=O)cc1	.	.	-19%	?	.
Cc1cccn2c(=O)c3cc(C(=O)NC4CCCC4)c(=N)n(CCc4ccccc4)c3nc12	1%[46.1 µM]	-11	-27%	-1%	?
CCN1C(=O)[C@H]2[C@@H](c3ccc(C(F)(F)F)cc3)N[C@]3(CCCN(Cc4ccc(Cl)cc4)C3=O)[C@H]2C1=O	.	-21	-12%	.	.
CSc1cccc(NC(=S)N2CCCN(Cc3cccc(Cl)c3)C2)c1	?	5	-4%	?	4.5µM*
SMILES	Lassa entry inh	HCMV antiviral	FMDV inh	HCV inh	Marburg entry inh
Cc1ccc(N2C(=O)c3ccc(C(=O)N4CCN(Cc5ccccc5)CC4)cc3C2=O)cc1	12%	-17	?	-15%	-6%[46.1 µM]
COc1ccc(C(=O)Nc2cc(-c3cccc(C)c3)nn2-c2ccccc2)cc1	20%[46.1 µM]	38	10%	.	.
Cc1cc(NC(=O)CSc2nnnn2-c2ccccc2C)no1	1%	-113*	-14%	3%	-18%
CCOc1ccccc1CN1CCNC(=O)C1CC(=O)NC1CCCCCCC1 (stereo not drawn)	15%	-62*	11%	7%	-26%
Cc1ccc(Sc2ncccc2C(=O)O)c(C)c1	2%	-16	-10%	3%	12%
CCCC(C(=O)Nc1cccc(S(=O)(=O)N2CCCC2)c1)c1ccccc1 (stereo not drawn)	7.1µM*	?	-3%	?	?
CCCNC(=O)C1(C)CCCN(Cc2ccc(-c3ccccc3)cc2)C1 (stereo not drawn)	.	64	-19%	.	.
CCCS(=O)(=O)c1c(S(=O)(=O)CCC)c2cc(CC)ccn2c1C(=O)c1ccc(OC)cc1	-16%[46.1 µM]	-30	-17%	.	16%[46.1 µM]
COc1cccc(CNc2nc3cc(-c4ccc(F)cc4)sc3c(=O)n2C)c1OC	.	-71*	-20%	.	.
Fc1ccc(CNCCCSc2nnnn2-c2ccccc2)cc1	?	-17	0%	.	-27%[46.1 µM]
CCOc1ccc(Br)cc1/C(C)=N\NC1=NCCN1	?	?	0%	4.5µM*	?
